Screening results deposited in PubChem BioAssay by National Center for Advancing Translational Sciences (NCATS).
MCF10A rereplic: A quantitative high throughput screen for small molecules that induce DNA re-replication in MCF 10a normal breast cells | MCF 10A DNA re-replication, Hoechst nuclear intensity, 48 h | Potency, µM (series often up to 46.1 µM), without a hit: at the top dose activity, positive = re-replication, usual class: activators | actives 2.9% (n = 350,000) | AID 624296, 2012; further: % of control where 0% means no effect; nearly all actives have a fitted effect of over 50% in size
HT1080 IDH1KD tx: qHTS for induction of synthetic lethality in tumor cells producing 2HG: qHTS for the HT-1080-IDH1KD cell line | Potency, µM (highest dose often 46.1 µM), for the others: top-dose activity, negative = toxicity, actives largely listed as cytotoxic | actives 2% (n = 360,000) | HT-1080 IDH1 knockdown viability, ATP luminescence, 48 h;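 further: 0% = DMSO wells and -100% = cell-free medium wells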
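% activity derives from luminescence (CellTiter-Glo), normalised to DMSO and no-cell wells. HT-1080-IDH1KD cells, 750/well, had 48 h compound exposure at 37 °C.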
KB-3-1 tox: qHTS assay for MDR1-selective chemotherapeutics: Primary screen using the parental adenocarcinoma cell KB-3-1; actives 1.4% (n = 400,000); AID 1347075, 2019; Potency, µM (doses to about 46.1 µM), hits mostly cytotoxic; KB-3-1 viability, CellTiter-Glo ATP luminescence, 72 h; further: on the % scale 0 is the no-effect control and ±100 the full control effect; nearly all actives have a fitted effect of over 60% in size
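72 h, 37 °C compound treatment of KB-3-1 parental cells; CellTiter-Glo added, 10 min, luminescence read. Data corrected against DMSO-only plates and normalized before curve fitting.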
KB-V1 cytotox: qHTS assay for MDR1-selective chemotherapeutics: Primary screen using the drug-selected MDR subline cells KB-V1 | Potency, µM (titrated, usually from 46.1 µM), actives largely listed as cytotoxic | AID 1347076, 2019 | KB-V1 MDR cells viability, CellTiter-Glo, 72 h | actives 3.4% (n = 400,000); further: on the % scale 0 is the no-effect control and ±100 the full control effect; nearly all actives have a fitted effect of over 60% in size
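Potencies derive from concentration-effect curves fitted to normalized luminescence (CellTiter-Glo) of KB-V1 cells treated for 72 h at 37 degrees C in phenol-red-free DMEM containing 10% FBS.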
SW480 rereplic: A quantitative high throughput screen for small molecules that induce DNA re-replication in SW480 colon adenocarcinoma cells | Potency, µM (titrated, usually from 46.1 µM), for inactives: at the highest dose re-replication activation, most hits filed as activators | SW480 DNA re-replication, Hoechst DNA content imaging, 48 h | actives 1.8% (n = 340,000) | AID 624297, 2012; further: % of control where 0% means no effect; nearly all actives have a fitted effect of over 55% in size
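SW480 cells exposed to compounds for 48 hr at 37 C, 5% CO2, then Hoechst-stained 40 min. Nuclear DNA content imaged by fluorescence scanning (405 nm excitation, 500-530 nm emission); re-replication scored as increased high-intensity nuclei.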
HT1080-NT tox: qHTS for induction of synthetic lethality in tumor cells producing 2HG: qHTS for the HT-1080-NT fibrosarcoma cell line. HT-1080-NT fibrosarcoma viability, CellTiter-Glo ATP luminescence, 48 h. Potency, µM (series often up to 46.1 µM), without a hit: top-dose activity, negative = less viability, hits mostly cytotoxic. actives 1.6% (n = 360,000);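 further: NT is the 2HG producing partner of a matched IDH1 knockdown line; 0% = DMSO-treated cells and -100% = media-only wells without cells; nearly all actives have a fitted effect of over 55% in size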
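Toxicity toward the 2HG-producing NT line was scored as %Activity, normalised to DMSO and no-cell wells, from CellTiter-Glo luminescence after 48 hours' treatment.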
Active calls of the source: *; i = inactive; ? = inconclusive; . = no result shown; [ ] = remark or other dose. A selection: hits, their analogues and other compounds. The true share with any hit is near 8%. The call rests on the fitted dose curve; in most records, active means well fitted curve in the direction sought with a large enough effect; inconclusive means small, poorly fitted or top-dose-only effect, or another doubt; inactive means no such curve, though single readings can be large; an effect the other way counts as inactive or inconclusive. Potency means the concentration at half of the fitted maximal effect.

SMILES	MCF10A rereplic	HT1080 IDH1KD tx	KB-3-1 tox	KB-V1 cytotox	SW480 rereplic	HT1080-NT tox
CCCCNC(=O)COC(=O)c1c2c(nc3ccccc13)/C(=C/c1cccs1)CC2	3.3µM*	?	i	?	5.2µM*	-22%
COc1cccc2c(SCC(=O)N/N=C/c3ccc(O)cc3O)cc(C)nc12	15µM*	?	?	i	7.3µM*	?
CCCNS(=O)(=O)c1cccc(C(=O)OCc2cc(=O)oc3cc(OC)ccc23)c1	7.3µM*	?	i	i	?	?
Cc1cc(=O)oc2cc(OCC3CC(c4ccccc4)=NO3)ccc12 (configuration not stated)	4.1µM*	?	7.3µM*	8.2µM*	5.2µM*	11µM*
COc1ccc(OC)c(CCNC(=O)CS(=O)(=O)Cc2nc(-c3ccccc3C)oc2C)c1	6%	1%	?	6.5µM*	-3%	3%
O=C(/C=C/c1cccc2ccccc12)c1ccncc1	12µM*	?	2.9µM*	2.6µM*	?	?
O=C(O)CCC(=O)N1CCN(c2nc(-c3ccccc3Cl)c3cc(Br)ccc3n2)CC1	21µM*	-20%	i	i	-1%	-17%
CN(C)c1ccc(CN2CCC(C(=O)NC(c3ccc(F)cc3)c3ccc4ccccc4n3)CC2)cc1 (configuration not stated)	.	?	?	i	.	15µM*
CC(C)Cn1c(-c2cccc(Br)c2)nc2ccccc21	.	.	i	i	.	.
O=C(C1CCN(S(=O)(=O)c2ccc(Cl)cc2)CC1)N1CCCC1	3%	8%	i	i	?	3%
CC(=O)N1CCN(C(=O)CSc2nc3c(cnn3-c3ccccc3)c(=O)[nH]2)CC1	1%	9%	i	i	0%[9.22 µM]	5%
Cc1noc(NS(=O)(=O)c2ccc(NC(=O)CSc3nc4c(cc3C#N)CCCC4)cc2)c1C	23µM*	3%	i	?	2%	2%
CCO[C@@H]1OC(C(=O)N2CCN(Cc3ccccc3)CC2)=C[C@H](c2ccc(Br)cc2)[C@H]1CCCO	?	-26%	?	?	-12%	-25%
O=C(N=Nc1c(O)[nH]c2ccc(Br)cc12)c1cc(-c2cccs2)nc2ccccc12	?	13µM*	?	?	0%	?
CC1=C(c2ccccc2)C(O)(c2ccccc2)C(C)C1=O (configuration not stated)	21µM*	?	?	?	?	?
COc1ccc(NC(=O)c2cc3c(C)nn(-c4ccccc4)c3s2)c(OC)c1	.	.	i	i	.	.
COc1cc2c(c(OC)c1OC)-c1ccc(N(C)CC(OC)OC)c(=O)cc1[C@@H](NC(C)=O)CC2	0.58µM*	0.65µM*	0.52µM*	?	1.5µM*	?
CSCSC1=C(C#N)C(c2ccccc2Cl)C(C(C)=O)=C(C)N1 (configuration not stated)	?	0%	i	?	?	-20%
CN(C)c1ccc(C(CNC(=O)c2cccc(C(F)(F)F)c2)N2CCCC2)cc1 (configuration not stated)	.	.	i	i	.	.
CCCCn1c(SCc2cccnc2)nc2c1c(=O)n(C)c(=O)n2C	15%	2%	i	i	-3%	12%
Cn1c(SCc2c(F)cccc2Cl)nnc1-c1cccs1	6.5µM*	-4%	?	i	?	2%
Cn1c(SCCOc2ccccc2Cl)nnc1-c1cccs1	4%	-13%	i	18µM*	-2%	-26%
CCc1n[nH]c(=S)n1/N=C/c1ccc(-c2ccc(Br)cc2)o1	18µM*	?	i	i	-1%	?
CCCC(=O)Nc1nn(CC)c2nc3ccc(C)cc3cc12	?	11%	i	i	?	11%
N#Cc1ccc(CSc2nnc(Cc3cccs3)n2Cc2ccco2)cc1	-13%	-10%	i	?	-2%	-15%
SMILES	MCF10A rereplic	HT1080 IDH1KD tx	KB-3-1 tox	KB-V1 cytotox	SW480 rereplic	HT1080-NT tox
COc1cccc(S(=O)(=O)Nc2cccc(C(=O)N3CCCCCC3)c2)c1	10%	1%	i	15µM*	-37%	8%
Cc1nn(-c2ccccn2)c2c1C(c1ccsc1)C1=C(CCCC1=O)N2 (configuration not stated)	28%	1%	?	3.7µM*	?	13%
O=C1NC(=S)S/C1=C\c1cccc([N+](=O)[O-])c1	18µM*	-27%	?	?	?	-22%
O=C(NCc1ccc(F)cc1)C1CCCN(c2nc3ccsc3c(=O)s2)C1 (configuration not stated)	12µM*	-6%	i	?	?	-9%
N#C/C(=C/c1ccc([N+](=O)[O-])cc1)C(N)=O	1%	11%	i	i	0%	-8%
O=C(CSc1nc(Nc2ccccc2)nc(N2CCOCC2)n1)Nc1ccc(Br)cc1F	15µM*	1%	i	i	?	-1%
N#Cc1c(SCC(=O)Nc2nccs2)sc2c(O)cc(=O)[nH]c12	0%	19%	i	i	-8%	20%
CNc1snc(C)c1C(=O)OCC(=O)N(C)c1ccccc1	-6%	1%	i	i	-8%	12%
O=C(c1ccco1)N1CCN(c2ncnc3c2[nH]c2ccc(Br)cc23)CC1	?	?	?	?	1%	?
Cc1cc(C(=O)CSc2nc3ccccc3[nH]2)c(C)n1Cc1ccco1	28%	?	?	2.1µM*	1%	?
CCN1C=C(Cc2ccc(F)cc2)C2=C(C1)C(c1ccc(F)cc1)C(C#N)=C(N)O2 (configuration not stated)	?	-1%[9.24 µM]	?	16µM*	?	?
CC(=O)Nc1ccc(NC(=O)Cn2cnc3c(cnn3C(C)(C)C)c2=O)cc1	?	-2%	i	i	-3%	12%
N#CC1=C(SCC(=O)NCc2ccccc2)NC(=O)CC1c1ccco1 (configuration not stated)	-7%	0%	i	i	-3%	-5%
O=C(NCCN1C(=O)S/C(=C\c2ccc(Cl)c(Cl)c2)C1=O)c1ccc2c(c1)C(=O)N(Cc1ccncc1)C2=O	16µM*	-17%	i	i	-2%	?
COc1cccc(/C=C/C(=O)c2cccc([N+](=O)[O-])c2)c1OC	?	?	i	?	?	23µM*
Cc1cccc(N2CCN(C(C(=O)NCc3ccccc3)c3ccco3)CC2)c1C (configuration not stated)	.	?	i	?	.	?
